Measurements reported in PubChem BioAssay AID1159580 (chemical genetic matrix, 2015).
Where “and” joins values, the source holds several entries; their conditions need not be identical. Equal values may be shown once. Among all 5,500 compounds or so, about 2,000 (36%) were called active. Another 18% or so got no clear call; they are omitted. Rule as the data show it: active = normalized growth mostly below about 0.91 (no sharp cut-off); inconclusive = no clear call, values can overlap the other calls; inactive = mostly above about 0.92. This is one part of the list.

Assay: chemical genetic growth profiling, strain panel (AID 1159580);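 also: tested at 20 µM; growth read once vehicle control cultures reached saturation at 30 °C; 1 = growth at the plate median or of vehicle wells; lower values mean less growth of the strain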
Details: growth OD
[1] = S. cerevisiae deletion strains, locus YAL013W, strain DEP1, stronger effect = lower value
[2] = S. cerevisiae deletion strains, locus YBR229C, strain ROT2, stronger effect = lower value
[3] = S. cerevisiae deletion strains, locus YDL101C, strain DUN1, stronger effect = lower value
[4] = S. cerevisiae deletion strains, locus YDL134C, strain PPH21, stronger effect = lower value
[5] = S. cerevisiae deletion strains, locus YDR150W, strain NUM1, stronger effect = lower value
[6] = S. cerevisiae deletion strains, locus YEL061C, strain CIN8, stronger effect = lower value
[7] = S. cerevisiae deletion strains, locus YGR078C, strain PAC10, stronger effect = lower value
[8] = S. cerevisiae deletion strains, locus YHR030C, strain SLT2, stronger effect = lower value
[9] = S. cerevisiae deletion strains, locus YJR043C, strain POL32, stronger effect = lower value
[10] = S. cerevisiae deletion strains, locus YJR075W, strain HOC1, stronger effect = lower value
[11] = S. cerevisiae deletion strains, locus YLR039C, strain RIC1, stronger effect = lower value
[12] = S. cerevisiae deletion strains, locus YLR262C, strain YPT6, stronger effect = lower value
[13] = S. cerevisiae deletion strains, locus YMR263W, strain SAP30, stronger effect = lower value
[14] = S. cerevisiae deletion strains, locus YMR307W, strain GAS1, stronger effect = lower value
[15] = S. cerevisiae deletion strains, locus YNL153C, strain GIM3, stronger effect = lower value
[16] = S. cerevisiae deletion strains, locus YNL322C, strain KRE1, stronger effect = lower value
[17] = S. cerevisiae deletion strains, locus YPL055C, strain LGE1, stronger effect = lower value
[18] = S. cerevisiae deletion strains, locus YPL241C, strain CIN2, stronger effect = lower value
[19] = S. cerevisiae strains, strain wild type, stronger effect = lower value

Measured: normalized growth

CN1CCc2c(c3ccccc3n2Cc2ccccc2)C1
inactive: [1] 0.927 | [2] 1 | S. cerevisiae deletion strains, locus YCL029C, strain bik1, stronger effect = lower value 1.06 | S. cerevisiae deletion strains, locus YDL035C, strain GPR1, stronger effect = lower value 0.913 | S. cerevisiae deletion strains, locus YDL074C, strain BRE1, stronger effect = lower value 0.819 | [3] 1.02 | [4] 0.987 | S. cerevisiae deletion strains, locus YDL185W, strain tfp1, stronger effect = lower value 1.01 | S. cerevisiae deletion strains, locus YDL192W, strain arf1, stronger effect = lower value 1.01 | S. cerevisiae deletion strains, locus YDR101C, strain arx1, stronger effect = lower value 1 | [5] 1.01 | S. cerevisiae deletion strains, locus YDR162C, strain NBP2, stronger effect = lower value 0.992 | S. cerevisiae deletion strains, locus YDR318W, strain mcm21, stronger effect = lower value 0.992 | S. cerevisiae deletion strains, locus YDR388W, stronger effect = lower value 0.981 | S. cerevisiae deletion strains, locus YDR502C, strain sam2, stronger effect = lower value 0.953 | [6] 1 | S. cerevisiae deletion strains, locus YER110C, stronger effect = lower value 1.01 | S. cerevisiae deletion strains, locus YER155C, strain BEM2, stronger effect = lower value 1.02 | S. cerevisiae deletion strains, locus YER167W, strain BCK2, stronger effect = lower value 0.98 | S. cerevisiae deletion strains, locus YGL078C, strain dbp3, stronger effect = lower value 1.01 | S. cerevisiae deletion strains, locus YGL086W, strain mad1, stronger effect = lower value 0.963 | S. cerevisiae deletion strains, locus YGL248W, strain PDE1, stronger effect = lower value 0.998 | [7] 0.932 | [8] 0.949 and 1.03 | S. cerevisiae deletion strains, locus YHR079C, strain IRE1 (second series), stronger effect = lower value 1.01 | S. cerevisiae deletion strains, locus YHR079C, strain IRE1, stronger effect = lower value 1.03 | S. cerevisiae deletion strains, locus YHR094C, strain hxt1, stronger effect = lower value 1.01 | S. cerevisiae deletion strains, locus YHR129C, strain ARP1, stronger effect = lower value 1.01 | S. cerevisiae deletion strains, locus YHR200W, strain rpn10, stronger effect = lower value 0.999 | S. cerevisiae deletion strains, locus YIL066C, strain RNR3, stronger effect = lower value 0.951 | S. cerevisiae deletion strains, locus YIL073C, strain SPO22, stronger effect = lower value 0.956 | S. cerevisiae deletion strains, locus YIL125W, strain kgd1, stronger effect = lower value 0.996 | S. cerevisiae deletion strains, locus YIR030C, strain dcg1, stronger effect = lower value 1.01 | S. cerevisiae deletion strains, locus YJL095W, strain BCK1, stronger effect = lower value 0.847 and 1.02 | S. cerevisiae deletion strains, locus YJL134W, strain LCB3, stronger effect = lower value 1 | S. cerevisiae deletion strains, locus YJL168C, strain set2, stronger effect = lower value 1.02 | S. cerevisiae deletion strains, locus YJL187C, strain SWE1 (second series), stronger effect = lower value 0.96 | [9] 1.06 | S. cerevisiae deletion strains, locus YJR066W, strain TOR1, stronger effect = lower value 0.949 | [10] 0.934 | S. cerevisiae deletion strains, locus YKL009W, strain mrt4, stronger effect = lower value 0.934 | S. cerevisiae deletion strains, locus YKL068W, stronger effect = lower value 0.995 | S. cerevisiae deletion strains, locus YKL085W, strain MDH1 (second series), stronger effect = lower value 0.99 | S. cerevisiae deletion strains, locus YKL085W, strain MDH1, stronger effect = lower value 0.99 | S. cerevisiae deletion strains, locus YKL190W, strain CNB1, stronger effect = lower value 0.996 | S. cerevisiae deletion strains, locus YKR001C, strain vps1, stronger effect = lower value 1.01 | S. cerevisiae deletion strains, locus YLR058C, strain SHM2, stronger effect = lower value 0.998 | S. cerevisiae deletion strains, locus YLR102C, strain apc9, stronger effect = lower value 1.01 | S. cerevisiae deletion strains, locus YLR113W, strain HOG1, stronger effect = lower value 0.995 | S. cerevisiae deletion strains, locus YLR268W, strain sec22, stronger effect = lower value 1.03 | S. cerevisiae deletion strains, locus YLR330W, strain CHS5, stronger effect = lower value 1.01 | S. cerevisiae deletion strains, locus YLR371W, strain rom2, stronger effect = lower value 1.01 | S. cerevisiae deletion strains, locus YML016C, strain PPZ1, stronger effect = lower value 1 | S. cerevisiae deletion strains, locus YML032C, strain rad52, stronger effect = lower value 0.995 | S. cerevisiae deletion strains, locus YML124C, strain tub3, stronger effect = lower value 1.02 | S. cerevisiae deletion strains, locus YMR078C, strain ctf18, stronger effect = lower value 1.01 | S. cerevisiae deletion strains, locus YMR223W, strain ubp8, stronger effect = lower value 0.953 | [13] 0.912 | [14] 0.979 | S. cerevisiae deletion strains, locus YNL067W, strain RPL9B, stronger effect = lower value 0.959 | [15] 0.945 | S. cerevisiae deletion strains, locus YNL183C, strain NPR1, stronger effect = lower value 0.96 | S. cerevisiae deletion strains, locus YNL233W, strain BNI4, stronger effect = lower value 0.956 | S. cerevisiae deletion strains, locus YNL250W, strain rad50, stronger effect = lower value 1.01 | S. cerevisiae deletion strains, locus YNL271C, strain bni1, stronger effect = lower value 1.02 | S. cerevisiae deletion strains, locus YNL298W, strain CLA4, stronger effect = lower value 1 | S. cerevisiae deletion strains, locus YNL307C, strain MCK1, stronger effect = lower value 0.924 | [16] 1.01 | S. cerevisiae deletion strains, locus YNR052C, strain pop2, stronger effect = lower value 0.98 | S. cerevisiae deletion strains, locus YOL006C, strain TOP1, stronger effect = lower value 0.555 | S. cerevisiae deletion strains, locus YOL012C, strain htz1 1.16 | S. cerevisiae deletion strains, locus YOL147C, strain pex11, stronger effect = lower value 1.01 | S. cerevisiae deletion strains, locus YOR061W, strain CKA2, stronger effect = lower value 0.977 | S. cerevisiae deletion strains, locus YOR069W, strain VPS5, stronger effect = lower value 1 | S. cerevisiae deletion strains, locus YOR136W, strain idh2, stronger effect = lower value 0.996 | S. cerevisiae deletion strains, locus YOR144C, strain elg1, stronger effect = lower value 1.01 | S. cerevisiae deletion strains, locus YOR184W, strain ser1, stronger effect = lower value 0.983 | S. cerevisiae deletion strains, locus YOR231W, strain MKK1, stronger effect = lower value 1.03 | S. cerevisiae deletion strains, locus YOR316C, strain cot1, stronger effect = lower value 1.01 | [18] 1 | S. cerevisiae deletion strains, locus YPL256C, strain CLN2, stronger effect = lower value 1.06 | S. cerevisiae deletion strains, locus YPR119W, strain clb2, stronger effect = lower value 1.02 | S. cerevisiae deletion strains, locus YPR141C, strain kar3, stronger effect = lower value 0.999 | S. cerevisiae deletion strains, locus YPR163C, strain tif3, stronger effect = lower value 0.991 | S. cerevisiae deletion strains, locus YPR167C, strain met16, stronger effect = lower value 1 | S. cerevisiae deletion strains, strain wtn01, stronger effect = lower value 0.975 | [19] 0.947
active: S. cerevisiae deletion strains, locus YBR021W, strain FUR4, stronger effect = lower value 0.631 | S. cerevisiae deletion strains, locus YGR135W, strain pre9, stronger effect = lower value 0.863 | S. cerevisiae deletion strains, locus YGR229C, strain SMI1, stronger effect = lower value 0.577 | S. cerevisiae deletion strains, locus YGR252W, strain gcn5, stronger effect = lower value 0.646 | [11] 1.4 [resistant] | [12] 1.56 [resistant] | S. cerevisiae deletion strains, locus YLR342W, strain FKS1 (second series), stronger effect = lower value 0.64 | S. cerevisiae deletion strains, locus YLR418C, strain cdc73, stronger effect = lower value 0.714 | S. cerevisiae deletion strains, locus YNL128W, strain TEP1, stronger effect = lower value 0.58 | [17] 0.731

O=C1CCCc2c1c1ccccc1n2Cc1ccccc1
inactive: [1] 0.99 | [2] 0.978 | [3] 0.974 | [4] 0.989 | [5] 0.893 | [6] 0.961 | [7] 0.972 | [8] 0.712 | S. cerevisiae deletion strains, locus YHR087W, strain rtc3, stronger effect = lower value 0.965 | S. cerevisiae deletion strains, locus YJL187C, strain SWE1, stronger effect = lower value 0.992 | [9] 0.996 | [10] 0.98 | S. cerevisiae deletion strains, locus YLR058C, strain SHM2 (second series), stronger effect = lower value 0.997 | S. cerevisiae deletion strains, locus YLR085C, strain ARP6, stronger effect = lower value 0.889 | S. cerevisiae deletion strains, locus YML094W, strain GIM5, stronger effect = lower value 0.91 | S. cerevisiae deletion strains, locus YMR219W, strain ESC1, stronger effect = lower value 0.975 | [13] 0.94 | [14] 0.973 | [15] 0.98 | S. cerevisiae deletion strains, locus YNL298W, strain CLA4 (second series), stronger effect = lower value 0.95 | [16] 0.974 | S. cerevisiae deletion strains, locus YNR030W, strain Alg12, stronger effect = lower value 0.951 | [17] 0.933 | [18] 0.987 | S. cerevisiae deletion strains, locus YPR135W, strain CTF4, stronger effect = lower value 0.839 | [19] 0.974
active: [11] 0.753 | [12] 0.75
